Data reported in PubChem BioAssay AID777 (Sanford-Burnham Center for Chemical Genomics, 2007).
Hit rate of the full screen: of about 96,000 compounds, about 19,000 (20%) were called active.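 Rule for the calls: active = blocking of liver enzyme CYP2C9 beyond about 50% at 5 µM (limit read from the data); inactive = the rest.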 Not all results are given here.

Biological target: Cytochrome P450 2C9 (Homo sapiens) (UniProt P11712)
Test: blockers of cytochrome P450 2C9 activity – biochemical, luminescence, ADME assay, primary screen (AID 777)
Conditions: CYP2C9 Supersomes, luciferin-H conversion, at 5 µM, active compounds read high

Sequence of Cytochrome P450 2C9 (Homo sapiens) (P11712 whole entry, looked up): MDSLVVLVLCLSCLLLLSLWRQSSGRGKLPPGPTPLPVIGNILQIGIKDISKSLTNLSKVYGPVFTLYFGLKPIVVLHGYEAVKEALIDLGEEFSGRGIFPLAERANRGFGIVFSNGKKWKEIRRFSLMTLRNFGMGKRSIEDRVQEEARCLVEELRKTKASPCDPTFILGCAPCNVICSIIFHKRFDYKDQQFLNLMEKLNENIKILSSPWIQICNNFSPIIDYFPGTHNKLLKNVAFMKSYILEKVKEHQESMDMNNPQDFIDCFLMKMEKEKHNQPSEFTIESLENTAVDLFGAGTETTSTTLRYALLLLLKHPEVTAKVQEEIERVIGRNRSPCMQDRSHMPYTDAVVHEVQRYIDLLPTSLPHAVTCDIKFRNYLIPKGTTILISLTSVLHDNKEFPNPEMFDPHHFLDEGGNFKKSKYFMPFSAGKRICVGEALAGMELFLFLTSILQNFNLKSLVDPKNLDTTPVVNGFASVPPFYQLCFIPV

inhibition, inactive:
Cc1cccc(-n2c(N)cc(=O)nc2SC(C)C(=O)NC2CCCCC2)c1 (centres undefined) 27.7%
O=C(CNS(=O)(=O)c1cccc(C(F)(F)F)c1)Nc1ccccc1F -19.7%
CC1=CC(C)(C)Nc2ccc(OC(=O)CN3C(=O)C4CCCCC4C3=O)cc21 (centres undefined) 10.9%
CCC1(CC)NC(=O)N(CC(=O)OCC(=O)Nc2ccc(C(F)(F)F)cc2)C1=O -10.3%
CN(Cc1ccccc1)Cc1ccccc1F -5%
Cn1c(=O)cc(OCCCC(=O)N2CCN(c3ccccn3)CC2)c2ccccc21 30.3%
Cc1cc(C)c(C#N)c(SCS(=O)c2ccc(C(C)(C)C)cc2)n1 (centres undefined) -50.8%
O=C1c2ccccc2C(=O)N1CCCc1nc(-c2ccccc2)no1 24.2%
COc1ccccc1NC(=O)C1=C(C)Nc2nnnn2C1c1cccc(Br)c1 (centres undefined) 41%
CC(C)NS(=O)(=O)c1ccc(CCC(=O)N2CCOCC2)cc1 0%
CN1CCCN(S(=O)(=O)c2ccc3c(c2)OCCO3)CC1 -7.5%
CCCC(C)C(=O)Nc1ccc(NC(C)=O)cc1 (centres undefined) 9.5%
O=C(OCc1cc2ccccc2[nH]c1=O)c1cccnc1 12.7%
CC(C)(C)n1nc2c(c1NC(=O)c1ccc(S(=O)(=O)N3CCCC3)cc1)CS(=O)C2 (centres undefined) 4.2%
COCc1nc2ccccc2n1Cc1ccccc1Br 14.7%
O=C(O)c1ccc(NC(=O)C2CCCCC2)cc1 -25.8%
CCc1c(C)[nH]c(=S)c(C#N)c1C 16%
c1cc(-c2nn[nH]n2)ccc1CN1CCCCC1 -10.5%
COc1ccc2[nH]c(C)c(CCN(Cc3cccs3)C(=S)Nc3ccccc3OC)c2c1 43.2%
COc1cc(Cl)c(S(=O)(=O)N2CCN(Cc3ccc4c(c3)OCO4)CC2)cc1Cl 20.7%
Cc1noc(C)c1CSCC(=O)Nc1nc2ccc(Oc3ccccc3)cc2s1 44.1%
Cc1noc(C)c1S(=O)(=O)Nc1ccc(C(=O)O)cc1 1.8%
CCCCNC(=O)OC(C)CNC(=O)OC (centres undefined) -7.6%
COc1ccc(OC)c2[nH]c(=O)c(CCNC(=O)C(C)(C)C)cc12 -7%
Nc1nnnn1/N=C/c1cccs1 -2%
Cc1nonc1NC(=O)c1ccccc1Br -27.2%
CCCC(=O)Nc1cc(OCC)c(NC(=O)NC2CCCCC2)cc1OCC 4.7%
CCNS(=O)(=O)c1ccc(NC(=O)Nc2cccc(C(F)(F)F)c2)cc1 34.1%
COC(=O)CCSc1cc([N+](=O)[O-])cc2c1c(C1OCCS1)nn2-c1ccccc1 (centres undefined) 34.3%
CCOc1ccccc1NC(=O)Nc1cc(OC)ccc1OC 4.9%
O=C(c1ccc(Cl)cc1)c1ccc(OCC(O)CN2CCCCC2)cc1 (centres undefined) 7.1%
Cn1c(SCC(=O)N2CCOCC2)nnc1-c1ccc(NC(=O)c2ccccc2F)cc1 13%
Cc1ccc(S(=O)(=O)N2CCN(C(=O)CCC(=O)NC3CCCc4ccccc43)CC2)cc1 (centres undefined) 32.1%
COC(=O)c1ccccc1NC(=O)Cn1nc(C(F)(F)F)c2c1CCC2 17.4%
COc1ccc2nc(NC3=NCN(CC4CCCO4)CN3)nc(C)c2c1 (centres undefined) 1.3%
CC(Oc1ccc(Cl)cc1)C(=O)Nc1ncccn1 (centres undefined) 0.9%
CC(=O)OCc1cc2cc(C)ccc2[nH]c1=O -8%
O=C(COC(=O)c1ccc2c(c1)OCCO2)NCc1ccccc1 -9.3%
CC(C)C1C2=C(CC(C)(C)CC2=O)ON1c1ccccc1 (centres undefined) 28.7%
O=C(COc1ncnc2c(Cl)cc(Cl)cc12)N1CCN(S(=O)(=O)c2ccccc2)CC1 -7.6%
COc1cccc(CN2C(=O)CCC2(C)C(=O)NC2CCCCCC2)c1 (centres undefined) -58.7%
CCOC(=O)CSc1nc2sc3c(c2c(=O)[nH]1)CC(C)(C)OC3 15.3%
COc1cccc(-n2c(Cc3cc(=O)[nH]c(=O)[nH]3)nnc2SCC(=O)Nc2ccccc2)c1 -48.2%
O=C(Cn1c(=O)sc2ccccc21)Nc1ccc2c(c1)OCCO2 7%
COc1ccccc1-c1cc(C(=O)N2CCCCC2)no1 -15.6%
COc1ccc(S(=O)(=O)N2CCCC(C(=O)N3CCN(C)CC3)C2)cc1C (centres undefined) -24%
CN1CCCC(OC(=O)COc2ccc(Br)cc2)C1 (centres undefined) -1.2%
COC(=O)c1sc(=S)n(-c2ccccc2)c1N 3.7%
Cc1cc(C(F)(F)F)nn1-c1nc(-c2ccco2)cc(C(F)(F)F)n1 3.1%
Cc1cc2nc(-c3ccc(NC(=O)c4cccnc4)cc3)oc2cc1C 7.6%
O=C(Cc1ncc(C(F)(F)F)cc1Cl)Nc1cccc(Br)c1 24.9%
COC(=O)CNC(=O)c1ccccc1F -2.7%
Cc1ccc(-c2cnc(NC(=O)CCC(=O)N(C)Cc3ccccc3)n2C)cc1 3.3%
COc1ccc(NC(=O)c2ccc(OC)cc2)cc1 -13.7%
COc1ccc(NC(=O)Nc2ccc3nc(C)c(C)nc3c2)cc1 18.7%
COC(=O)c1ccc(C2NC(=O)NC(C)=C2C(=O)N(C)C)cc1 (centres undefined) -16.8%
O=C(NCc1ccco1)C1CCCN(S(=O)(=O)c2ccccc2)C1 (centres undefined) 30.4%
N#Cc1c(N)n(CCOC(=O)c2ccc(Cl)cc2)c2nc3ccccc3nc12 14.9%
CC1CC(c2ccccc2)n2nc(NC(=O)c3cccs3)nc2N1 (centres undefined) 0.9%
O=S(=O)(c1ccc2ccccc2c1)N1CCN(S(=O)(=O)N2CCOCC2)CC1 -53.6%
CC1CN(c2cc(=O)n(-c3cccc(Br)c3)c(=O)[nH]2)CC(C)O1 (centres undefined) -3.4%
Cc1cc(C(=O)Nc2c(C)nn(Cc3ccccc3)c2C)on1 22.4%
CN(CCC#N)c1ncnc2scc(-c3ccccc3)c12 19.4%
CCC(C)c1ccc(O)c(/C=N/O)c1 (centres undefined) 13.7%
Cc1ccc(S(=O)(=O)NCC(=O)OCC(=O)N2CCc3ccccc32)cc1 -28.2%
O=C(NCc1ccc(Cl)cc1)c1cc(=O)nc2sc(-c3ccccc3)nn12 2.9%
Cn1nnnc1SCC(=O)Nc1ccccc1C(=O)NC1CC1 10.7%
COc1ccc(NS(=O)(=O)c2ccc(NC(=O)C(C)(C(F)(F)F)C(F)(F)F)cc2)nn1 12.4%
CCCCCCOc1ccc(OC(=O)c2cccnc2)cc1 10%
COCCCNC(=O)C1CC(=O)N(CCc2ccccc2)C1 (centres undefined) -3.7%
O=C(NC(=O)c1ccc(Cl)c(Cl)c1)OC1CCS(=O)(=O)C1 (centres undefined) -16.4%
CSCCC(NC(=O)C1CCC(C)CC1)C(=O)NCc1ccco1 (centres undefined) 10.7%
O=C(NCCCN1CCOCC1)c1cc2c(s1)CCC2 -6.3%
O=C(NCCc1ccccn1)c1cc(C(=O)C2CCCCC2)c[nH]1 10.3%
Cc1cccc(-n2ncc(C#N)c2-n2cccc2)c1 39.8%
CC1(C)Cc2c(sc3nc(SCC(=O)NCc4ccccc4)n(-c4ccccc4)c(=O)c23)CS1 -0.2%
Cc1ccc(NC(=O)Cn2nc(C)c3ccccc3c2=O)c(C)c1 -59.3%
COc1ccc(S(=O)(=O)N2CCOCC2)cc1C(=O)Nc1nc2ccccc2s1 -3.9%
CC(=O)N1CCN(C(=O)Nc2cccc(C(F)(F)F)c2)CC1 4.5%
Cc1cccc(N2C(=O)C3C(c4ccccc4)OC4(C(=O)c5ccccc5C4=O)C3C2=O)c1 (centres undefined) -8.4%

inhibition, active:
O=S(=O)(c1cccs1)N1CCN(Cc2ccccc2)CC1 69.5%
N#Cc1nc(COc2ccc(-c3ccccc3)cc2)oc1NCc1cccnc1 70.7%
CN(C)S(=O)(=O)c1ccc(N2CCCC2)c(C(=O)NCc2ccccc2)c1 59.9%
COC(=O)c1sccc1NC(=O)CSc1ccccc1NS(=O)(=O)c1cc(Cl)ccc1Cl 84.2%
N#Cc1nc(Cc2cccc3ccccc23)oc1NCc1ccc2c(c1)OCO2 63.7%
Cn1c2ccccc2c2c(C(=O)N3CCN(c4ccc(F)cc4)CC3)cn(C3CCCC3)c(=O)c21 89.6%
CCOC(=O)COc1cc(OCC(=O)OCC)c2c(=O)cc(-c3ccccc3)oc2c1 70.3%
COc1ccc(-n2c(SCC(=O)NCc3ccco3)nnc2-c2c[nH]c3ccccc23)cc1 58.8%
Cc1cc(SCC(=O)c2ccccc2)nc(SCC(=O)c2ccccc2)n1 66.3%
CC(NC(=O)CSc1nc2c(cc1C#N)CN(C)CC2)c1ccccc1 (centres undefined) 74.5%
Cc1ccc(S(=O)(=O)n2nc(OC(=O)C(C)(C)C)cc2N)cc1 50.4%
COc1ccccc1N(C)S(=O)(=O)c1ccc(C(=O)N2CCC(C(N)=O)CC2)cc1 53.8%
CNC(=S)N1N=C(c2ccccc2)CC1c1ccc(Br)cc1 (centres undefined) 69.6%
Cc1c(C(=O)OC(C)C)sc(NC(=O)c2cccnc2)c1C#N 95.4%
CCC(C)NC(=O)CSC1=Nc2ccccc2C2=NC(CCC(=O)NCc3ccco3)C(=O)N12 (centres undefined) 67.8%
O=S(=O)(NC1CCCCC1)c1ccc(F)c2ccccc12 53.4%
COc1ccc(-c2oc(/N=C/N3CCCC3)c(C#N)c2-c2ccc(OC)cc2)cc1 96.9%
CCn1c(SCC(=O)c2ccc(Cl)s2)nnc1-c1cccs1 69.2%
Cc1ccccc1-c1nnc(SCC(=O)NCc2ccc3c(c2)OCO3)n1C 88.6%
